Consider eight compounds from ChEMBL document CHEMBL2218924, “A broad activity screen in support of a chemogenomic map for kinase signalling research and drug discovery” (Biochem J, 2013).

In experiment [1] the target is Insulin receptor (Homo sapiens) (UniProt P06213). The note with it: at 10 µM.
Experiment [2] shares this target. The conditions noted are these: at 1 µM.
The target is the same in experiment [3]. The conditions noted are these: at 10 µM. The source holds these as a separate data set.
Experiment [4] concerns the target Interleukin-1 receptor-associated kinase 1 (Homo sapiens) (UniProt P51617). The conditions noted are these: at 10 µM.
In experiment [5] the target is T1, Interleukin-1 receptor-associated kinase 4 (Homo sapiens) (UniProt Q9NWZ3).
T1 sequence (whole entry): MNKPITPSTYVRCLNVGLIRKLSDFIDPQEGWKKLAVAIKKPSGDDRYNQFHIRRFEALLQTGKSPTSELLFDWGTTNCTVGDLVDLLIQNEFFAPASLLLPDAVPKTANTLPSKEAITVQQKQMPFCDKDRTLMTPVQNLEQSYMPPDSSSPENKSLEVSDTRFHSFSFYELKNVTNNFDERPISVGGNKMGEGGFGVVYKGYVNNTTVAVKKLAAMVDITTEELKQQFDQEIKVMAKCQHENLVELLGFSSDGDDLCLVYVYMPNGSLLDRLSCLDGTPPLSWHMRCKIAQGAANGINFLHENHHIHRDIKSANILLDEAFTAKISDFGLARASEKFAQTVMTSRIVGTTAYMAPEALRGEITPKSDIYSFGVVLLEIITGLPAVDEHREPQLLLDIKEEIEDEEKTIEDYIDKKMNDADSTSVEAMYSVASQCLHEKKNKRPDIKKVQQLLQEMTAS
The conditions noted are these: at 1 µM.

Experiment [6] deals with T1, Interleukin-1 receptor-associated kinase 4 (Homo sapiens). The conditions noted are these: at 10 µM.
The target of experiment [7] is Insulin receptor-related protein (Homo sapiens) (UniProt P14616). The conditions noted are these: at 1 µM.
For experiment [8] the target is unchanged. The note with it: at 10 µM.
Experiment [9] deals with T2, Tyrosine-protein kinase ITK/TSK (Homo sapiens) (UniProt Q08881).
T2 sequence (whole entry): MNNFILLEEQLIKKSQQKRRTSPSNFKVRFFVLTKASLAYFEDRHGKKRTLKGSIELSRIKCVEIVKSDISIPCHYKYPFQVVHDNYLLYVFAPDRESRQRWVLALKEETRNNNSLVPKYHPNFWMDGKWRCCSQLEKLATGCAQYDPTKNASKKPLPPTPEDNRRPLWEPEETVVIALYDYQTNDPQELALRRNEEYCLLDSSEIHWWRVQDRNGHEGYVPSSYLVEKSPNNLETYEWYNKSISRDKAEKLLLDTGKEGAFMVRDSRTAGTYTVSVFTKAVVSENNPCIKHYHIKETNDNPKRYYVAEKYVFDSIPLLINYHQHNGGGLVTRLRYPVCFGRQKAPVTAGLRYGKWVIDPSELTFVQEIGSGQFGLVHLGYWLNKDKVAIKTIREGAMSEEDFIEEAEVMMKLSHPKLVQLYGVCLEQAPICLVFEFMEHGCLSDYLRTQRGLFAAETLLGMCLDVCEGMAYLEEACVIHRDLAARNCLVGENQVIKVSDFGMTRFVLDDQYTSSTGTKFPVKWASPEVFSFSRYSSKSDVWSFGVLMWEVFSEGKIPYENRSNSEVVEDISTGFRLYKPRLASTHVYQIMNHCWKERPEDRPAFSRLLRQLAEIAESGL
The conditions noted are these: at 1 µM.

Experiment [10] concerns the target T2, Tyrosine-protein kinase ITK/TSK (Homo sapiens). The note with it: at 10 µM.
In experiment [11] the target is Tyrosine-protein kinase JAK2 (Homo sapiens) (UniProt O60674). The note with it: at 1 µM.
The target is the same in experiment [12]. The conditions noted are these: at 10 µM.
In experiment [13] the target is T3, Tyrosine-protein kinase JAK3 (Homo sapiens) (UniProt P52333).
T3 sequence (whole entry): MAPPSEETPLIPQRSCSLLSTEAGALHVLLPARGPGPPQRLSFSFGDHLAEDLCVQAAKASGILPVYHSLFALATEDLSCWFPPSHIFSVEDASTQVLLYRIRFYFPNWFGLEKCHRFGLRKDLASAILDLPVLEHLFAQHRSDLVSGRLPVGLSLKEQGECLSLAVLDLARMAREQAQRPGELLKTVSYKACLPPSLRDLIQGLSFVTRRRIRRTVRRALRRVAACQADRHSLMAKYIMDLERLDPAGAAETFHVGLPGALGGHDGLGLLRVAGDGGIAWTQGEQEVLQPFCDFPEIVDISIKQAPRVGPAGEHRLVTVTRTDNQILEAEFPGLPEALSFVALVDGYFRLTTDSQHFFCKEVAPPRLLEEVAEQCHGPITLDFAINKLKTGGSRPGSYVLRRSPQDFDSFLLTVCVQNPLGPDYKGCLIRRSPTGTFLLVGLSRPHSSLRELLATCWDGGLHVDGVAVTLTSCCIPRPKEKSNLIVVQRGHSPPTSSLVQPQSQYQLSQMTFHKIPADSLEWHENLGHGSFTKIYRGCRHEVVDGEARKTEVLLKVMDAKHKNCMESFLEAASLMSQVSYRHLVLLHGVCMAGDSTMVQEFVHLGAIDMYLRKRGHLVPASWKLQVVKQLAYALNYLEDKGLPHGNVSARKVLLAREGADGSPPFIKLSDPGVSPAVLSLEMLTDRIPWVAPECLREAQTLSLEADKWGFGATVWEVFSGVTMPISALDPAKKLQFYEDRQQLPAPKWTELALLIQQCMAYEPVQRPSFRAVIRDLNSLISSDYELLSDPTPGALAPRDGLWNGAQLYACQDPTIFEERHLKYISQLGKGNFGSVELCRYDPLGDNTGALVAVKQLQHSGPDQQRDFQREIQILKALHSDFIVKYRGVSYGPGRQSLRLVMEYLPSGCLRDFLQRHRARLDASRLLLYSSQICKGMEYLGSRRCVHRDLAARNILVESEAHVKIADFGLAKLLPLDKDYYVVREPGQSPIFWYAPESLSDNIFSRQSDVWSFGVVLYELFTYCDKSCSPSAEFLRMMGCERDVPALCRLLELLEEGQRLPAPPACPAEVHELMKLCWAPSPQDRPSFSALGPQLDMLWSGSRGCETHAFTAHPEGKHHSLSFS
The note with it: at 1 µM.

In experiment [14] the target is T3, Tyrosine-protein kinase JAK3 (Homo sapiens). The note with it: at 10 µM.
The target in experiment [15] is Mitogen-activated protein kinase 8 (Homo sapiens) (UniProt P45983). The note with it: at 1 µM.
The target is the same in experiment [16]. The note with it: at 10 µM.
The target of experiment [17] is Mitogen-activated protein kinase 9 (Homo sapiens) (UniProt P45984). The conditions noted are these: at 1 µM.
Experiment [18] has the same target. The conditions noted are these: at 10 µM.
The target in experiment [19] is Mitogen-activated protein kinase 10 (Homo sapiens) (UniProt P53779). The conditions noted are these: at 1 µM.
Experiment [20] addresses Interleukin-1 receptor-associated kinase 1 (Homo sapiens) (UniProt P51617). The note with it: at 1 µM.

Mitogen-activated protein kinase 8 (Homo sapiens), sequence (P45983 whole entry): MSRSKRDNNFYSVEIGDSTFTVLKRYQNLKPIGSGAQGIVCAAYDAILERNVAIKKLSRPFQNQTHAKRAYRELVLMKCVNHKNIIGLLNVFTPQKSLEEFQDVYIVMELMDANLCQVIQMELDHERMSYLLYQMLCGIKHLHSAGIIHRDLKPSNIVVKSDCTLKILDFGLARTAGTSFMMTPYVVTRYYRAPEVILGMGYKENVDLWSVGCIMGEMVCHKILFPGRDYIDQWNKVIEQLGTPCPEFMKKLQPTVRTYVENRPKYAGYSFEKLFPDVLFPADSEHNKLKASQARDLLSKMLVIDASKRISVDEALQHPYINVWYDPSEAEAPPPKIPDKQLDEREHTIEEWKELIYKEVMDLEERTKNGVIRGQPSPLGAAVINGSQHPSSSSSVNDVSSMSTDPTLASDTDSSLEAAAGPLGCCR
Insulin receptor (Homo sapiens), sequence (P06213 28-758 limits assumed): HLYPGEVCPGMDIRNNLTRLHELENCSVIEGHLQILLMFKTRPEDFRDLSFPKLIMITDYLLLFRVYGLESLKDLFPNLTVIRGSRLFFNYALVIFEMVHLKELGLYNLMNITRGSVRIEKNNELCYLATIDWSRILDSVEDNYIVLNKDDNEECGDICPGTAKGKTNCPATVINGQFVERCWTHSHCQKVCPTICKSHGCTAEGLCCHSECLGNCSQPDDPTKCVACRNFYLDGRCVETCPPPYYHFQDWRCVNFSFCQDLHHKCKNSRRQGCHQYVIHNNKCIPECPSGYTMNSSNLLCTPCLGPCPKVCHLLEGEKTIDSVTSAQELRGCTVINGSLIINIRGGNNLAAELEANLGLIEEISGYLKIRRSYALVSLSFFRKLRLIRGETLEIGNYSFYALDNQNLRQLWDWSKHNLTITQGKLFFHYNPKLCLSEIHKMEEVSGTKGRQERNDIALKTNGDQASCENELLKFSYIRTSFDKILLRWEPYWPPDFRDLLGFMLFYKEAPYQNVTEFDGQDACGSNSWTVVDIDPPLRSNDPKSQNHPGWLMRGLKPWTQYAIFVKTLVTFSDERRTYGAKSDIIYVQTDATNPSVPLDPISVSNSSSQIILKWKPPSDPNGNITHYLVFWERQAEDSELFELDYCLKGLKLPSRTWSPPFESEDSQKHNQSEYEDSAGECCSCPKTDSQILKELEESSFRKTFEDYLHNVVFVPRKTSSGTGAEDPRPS
Insulin receptor (Homo sapiens), sequence (P06213 763-1382 limits assumed): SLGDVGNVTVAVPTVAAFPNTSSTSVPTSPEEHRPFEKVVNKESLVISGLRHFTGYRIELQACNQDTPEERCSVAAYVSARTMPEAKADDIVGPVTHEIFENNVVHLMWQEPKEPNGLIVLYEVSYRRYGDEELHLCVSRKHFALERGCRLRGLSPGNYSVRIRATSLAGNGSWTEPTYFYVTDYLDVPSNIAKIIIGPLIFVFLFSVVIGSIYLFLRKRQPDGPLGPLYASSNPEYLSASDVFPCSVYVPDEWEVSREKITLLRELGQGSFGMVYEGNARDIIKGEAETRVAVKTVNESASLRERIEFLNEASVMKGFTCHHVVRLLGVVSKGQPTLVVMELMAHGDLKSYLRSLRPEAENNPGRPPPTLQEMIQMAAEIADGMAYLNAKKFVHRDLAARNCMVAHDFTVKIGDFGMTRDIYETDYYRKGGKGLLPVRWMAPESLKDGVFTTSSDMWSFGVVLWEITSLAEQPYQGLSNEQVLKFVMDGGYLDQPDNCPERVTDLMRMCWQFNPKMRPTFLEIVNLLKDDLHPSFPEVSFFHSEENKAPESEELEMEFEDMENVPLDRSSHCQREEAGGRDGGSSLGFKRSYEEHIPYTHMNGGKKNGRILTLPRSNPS
Mitogen-activated protein kinase 9 (Homo sapiens), sequence (P45984 whole entry, looked up): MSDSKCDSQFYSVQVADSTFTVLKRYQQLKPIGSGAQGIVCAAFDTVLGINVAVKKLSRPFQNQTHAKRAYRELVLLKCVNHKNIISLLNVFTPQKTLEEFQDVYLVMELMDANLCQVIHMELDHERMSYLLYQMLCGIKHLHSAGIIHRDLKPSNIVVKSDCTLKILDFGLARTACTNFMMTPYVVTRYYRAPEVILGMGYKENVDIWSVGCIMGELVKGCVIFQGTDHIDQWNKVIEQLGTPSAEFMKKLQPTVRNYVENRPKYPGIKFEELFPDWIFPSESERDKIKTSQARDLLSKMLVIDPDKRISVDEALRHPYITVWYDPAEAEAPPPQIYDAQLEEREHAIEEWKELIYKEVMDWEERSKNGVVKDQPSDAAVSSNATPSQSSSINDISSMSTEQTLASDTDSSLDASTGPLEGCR
Insulin receptor-related protein (Homo sapiens), sequence (P14616 27-742 limits assumed): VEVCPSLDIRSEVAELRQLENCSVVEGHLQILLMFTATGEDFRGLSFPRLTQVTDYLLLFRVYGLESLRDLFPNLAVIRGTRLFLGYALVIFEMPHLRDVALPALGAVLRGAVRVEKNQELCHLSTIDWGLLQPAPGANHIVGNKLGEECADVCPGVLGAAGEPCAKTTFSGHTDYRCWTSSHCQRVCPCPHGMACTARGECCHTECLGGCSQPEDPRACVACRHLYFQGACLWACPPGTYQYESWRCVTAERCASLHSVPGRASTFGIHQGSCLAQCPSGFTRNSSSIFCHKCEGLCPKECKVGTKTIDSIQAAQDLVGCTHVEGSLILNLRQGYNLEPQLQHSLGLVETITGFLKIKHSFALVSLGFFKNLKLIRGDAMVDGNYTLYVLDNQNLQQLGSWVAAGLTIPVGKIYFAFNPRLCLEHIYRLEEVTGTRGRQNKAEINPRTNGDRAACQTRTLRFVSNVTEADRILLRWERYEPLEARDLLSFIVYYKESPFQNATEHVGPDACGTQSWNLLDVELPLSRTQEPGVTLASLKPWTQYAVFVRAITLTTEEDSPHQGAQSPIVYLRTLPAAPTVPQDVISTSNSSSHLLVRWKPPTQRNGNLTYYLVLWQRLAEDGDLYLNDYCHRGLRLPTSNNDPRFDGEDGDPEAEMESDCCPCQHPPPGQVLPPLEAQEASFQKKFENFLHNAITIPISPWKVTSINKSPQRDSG
Insulin receptor-related protein (Homo sapiens), sequence (P14616 747-1297 limits assumed): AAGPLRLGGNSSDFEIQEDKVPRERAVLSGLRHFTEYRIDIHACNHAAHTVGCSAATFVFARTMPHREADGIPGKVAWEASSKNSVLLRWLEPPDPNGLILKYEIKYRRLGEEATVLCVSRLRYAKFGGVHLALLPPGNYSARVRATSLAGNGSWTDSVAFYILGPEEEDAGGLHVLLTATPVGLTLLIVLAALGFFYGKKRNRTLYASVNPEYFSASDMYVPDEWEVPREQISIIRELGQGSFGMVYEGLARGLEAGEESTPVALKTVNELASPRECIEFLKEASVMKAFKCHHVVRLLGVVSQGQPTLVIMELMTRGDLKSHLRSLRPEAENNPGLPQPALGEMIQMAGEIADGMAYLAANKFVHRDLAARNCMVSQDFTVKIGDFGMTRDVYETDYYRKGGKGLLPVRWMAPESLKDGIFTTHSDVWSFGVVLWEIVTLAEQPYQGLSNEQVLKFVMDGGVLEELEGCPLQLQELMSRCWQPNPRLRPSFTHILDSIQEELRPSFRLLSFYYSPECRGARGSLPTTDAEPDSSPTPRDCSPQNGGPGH
Tyrosine-protein kinase JAK2 (Homo sapiens), sequence (O60674 whole entry): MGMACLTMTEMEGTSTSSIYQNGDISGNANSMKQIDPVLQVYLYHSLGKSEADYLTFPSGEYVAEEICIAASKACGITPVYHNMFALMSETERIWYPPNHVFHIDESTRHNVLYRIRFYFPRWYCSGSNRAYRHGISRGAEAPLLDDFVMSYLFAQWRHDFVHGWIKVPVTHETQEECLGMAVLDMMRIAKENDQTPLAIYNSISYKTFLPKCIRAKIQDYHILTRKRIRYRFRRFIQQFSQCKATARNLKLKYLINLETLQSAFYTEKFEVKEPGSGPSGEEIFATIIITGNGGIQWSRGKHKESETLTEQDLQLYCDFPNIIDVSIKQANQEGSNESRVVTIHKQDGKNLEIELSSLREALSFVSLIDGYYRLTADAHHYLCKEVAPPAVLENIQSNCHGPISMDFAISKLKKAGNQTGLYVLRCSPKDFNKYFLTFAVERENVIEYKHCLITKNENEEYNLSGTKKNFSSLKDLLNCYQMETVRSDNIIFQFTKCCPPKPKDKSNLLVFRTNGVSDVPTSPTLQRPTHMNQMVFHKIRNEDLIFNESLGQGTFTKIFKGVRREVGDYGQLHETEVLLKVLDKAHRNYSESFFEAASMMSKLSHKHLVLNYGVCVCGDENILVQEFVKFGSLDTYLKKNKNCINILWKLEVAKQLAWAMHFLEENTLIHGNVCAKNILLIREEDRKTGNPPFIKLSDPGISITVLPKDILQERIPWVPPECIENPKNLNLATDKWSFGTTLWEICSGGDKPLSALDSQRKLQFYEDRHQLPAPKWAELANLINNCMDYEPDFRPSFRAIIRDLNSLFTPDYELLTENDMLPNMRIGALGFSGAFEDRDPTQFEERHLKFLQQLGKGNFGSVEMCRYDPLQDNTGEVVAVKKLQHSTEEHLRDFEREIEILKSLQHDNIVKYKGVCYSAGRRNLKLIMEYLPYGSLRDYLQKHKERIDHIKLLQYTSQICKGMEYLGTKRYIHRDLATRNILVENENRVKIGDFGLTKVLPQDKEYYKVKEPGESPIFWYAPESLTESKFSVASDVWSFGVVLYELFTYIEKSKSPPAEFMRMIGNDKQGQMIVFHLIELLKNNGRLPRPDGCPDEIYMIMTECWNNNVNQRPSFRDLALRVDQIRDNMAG

For `CCN(CC)C(=O)c1ccc(Nc2nc(OCC3CCCCC3)c3nc[nH]c3n2)cc1`, the residual activity in experiment [1] worked out at 143%; in experiment [2], 47%; in experiment [3], 7%; in experiment [4], 35%; in experiment [5] it was 57%; in experiment [6], 15%. The residual activity in experiment [7] is 69%; in experiment [8], 1%; in experiment [9], 32%; in experiment [10], 2%; in experiment [11] it was 3%; in [12], -1%. Besides, the residual activity is 7% in experiment [13]; 1% in experiment [14]; 44% in [15]; -11% in experiment [16]; 44% in experiment [17]; 0% in experiment [18]. Also, in experiment [19], the residual activity came to 5%.

Take `Nc1cccc(-c2cc3c(Oc4cccc(O)c4)ncnc3[nH]2)c1`: the residual activity came out at 46% in experiment [1]; 103% in [2]; 78% in experiment [3]; 69% in experiment [20]; 20% in experiment [4]; 79% in [5]. Also, the residual activity in experiment [6] amounted to 69%; in experiment [7] it was 98%; in experiment [8], 58%; in experiment [9] it was 68%; in experiment [10], 49%; in experiment [11], 80%. In addition, the residual activity in experiment [12] is 19%; in experiment [13], 83%; in experiment [14], 21%; in experiment [15], 102%; in [16], 89%; in [17], 90%. Further, the residual activity in experiment [18] stood at 82%; in experiment [19], 94%.

On to `N#CCCc1ccc2c(c1)-c1[nH]c3ccc([N+](=O)[O-])cc3c1CC(=O)N2`, for which the residual activity came out at 76% in [3]; 45% in experiment [20]; 20% in [4]; 62% in [5]; 28% in experiment [6]; 100% in experiment [7]. The residual activity was found to be 81% in experiment [8]; 81% in [9]; 52% in [10]; 66% in experiment [14]; 67% in experiment [19].

Regarding `CCOc1cc2ncnc(Nc3cccc(Br)c3)c2cc1OCC`, the residual activity in experiment [1] is 144%; in [2], 100%; in experiment [3], 92%; in experiment [20], 79%; in [4] it was 28%; in experiment [5], 49%. The residual activity in experiment [6] was 18%; in experiment [7] it was 126%; in [8], 85%; in experiment [9], 94%; in experiment [10] it was 85%; in [11], 118%. The residual activity in experiment [12] worked out at 88%; in experiment [13], 105%; in experiment [14] it was 87%; in [15] it was 99%; in experiment [16], 77%; in experiment [17] it was 105%. For the same compound, the residual activity worked out at 96% in experiment [18] and 43% in [19].

Regarding `COc1cc2ncnc(Nc3ccc(NC(=O)c4ccccc4)cc3)c2cc1OC`, the residual activity amounted to 92% in [1]; 105% in [2]; 100% in [20]; 99% in [4]; 97% in experiment [6]; 79% in [8]. Further, the residual activity in experiment [10] is 99%; in [13], 102%; in [17], 109%; in experiment [18], 108%.

Take `Cc1cc2ncc(-c3ccccc3)nc2cc1C`: the residual activity in experiment [20] was 99%; in experiment [4] it was 94%; in experiment [7] it was 124%; in [8], 71%; in [9], 93%; in [11], 101%. The residual activity was 98% in experiment [13]; 81% in experiment [14]; 99% in experiment [16]; 108% in experiment [17]; 97% in experiment [18]; 108% in experiment [19].

As to `Nc1nc(Nc2ccc(S(N)(=O)=O)cc2)nn1C(=S)Nc1c(F)cccc1F`, the residual activity in experiment [20] is 8%; in experiment [4], 16%; in [5], 8%; in [6], 0%; in experiment [9], 44%; in experiment [10] it was 3%. Moreover, the residual activity in experiment [11] turned out to be 2%; in experiment [12], 0%; in experiment [13], 0%; in experiment [14], 2%; in experiment [15], 88%; in experiment [16], 84%. Further, the values for the residual activity in experiment [17], in [18] and in experiment [19] were 71%, 19% and 35%, respectively.

Take `O=C1c2ccccc2-[n+]2ccc3c([nH]c4ccccc43)c21`: the residual activity in experiment [1] is 93%; in experiment [2], 101%; in [3], 86%; in experiment [20], 106%; in experiment [5], 79%; in experiment [6], 78%. Moreover, the residual activity in experiment [7] is 101%; in experiment [8] it was 92%; in experiment [9], 96%; in experiment [10], 93%; in experiment [11] it was 95%; in experiment [12], 101%. The residual activity stood at 109% in experiment [13]; 97% in experiment [15]; 87% in experiment [16]; 92% in experiment [17]; 106% in experiment [18]; 71% in experiment [19].
